G9a inh – blocks human histone lysine methyltransferase G9a. G9a H3K9 monomethylation, AlphaScreen, 2 h. Potency, µM (doses to about 102 µM), without a hit: at the top dose activity, negative = inhibition, actives largely listed as inhibitors. AID 504332. 8.8% of 350,000 active. Q96KQ7; note: % is set by controls: 0 for no effect and ±100 for the full control effect; nearly all actives have a fitted effect of over 75% in size
Target sequence (Q96KQ7 913-1193 limits assumed): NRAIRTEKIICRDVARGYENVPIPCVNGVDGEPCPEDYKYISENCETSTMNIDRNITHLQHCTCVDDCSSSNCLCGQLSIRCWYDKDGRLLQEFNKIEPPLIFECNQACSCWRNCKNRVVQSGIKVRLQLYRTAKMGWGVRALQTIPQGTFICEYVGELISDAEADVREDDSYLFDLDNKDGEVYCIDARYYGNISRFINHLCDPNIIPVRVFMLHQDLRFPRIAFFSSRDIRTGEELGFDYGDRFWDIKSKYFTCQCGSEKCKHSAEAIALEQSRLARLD
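Chemiluminescent proximity detection of H3K9 monomethylation, read after 10 min bead incubation in the dark. Reaction: 20 nM G9a, 500 nM biotin-H3K9 peptide, 20 uM SAM cofactor, 2 h, room temperature, following 15 min enzyme-compound preincubation.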
PLK1 PBD block – PLK1 (human) polo-box domain binding inhibition | Plk1 PBD binding of FITC phosphopeptide, fluorescence polarization | Potency, µM, for inactives: max response, negative = inhibition, usual class: inhibitors | 2.8% of 360,000 active | AID 720504; note: series mostly up to about 57 µM; % is set by controls: 0 for no effect and ±100 for the full control effect; nearly all actives have a fitted effect of over 65% in size
BAZ2B inh – inhibitors of human BAZ2B bromodomain | AlphaScreen BAZ2B-H3K14Ac peptide displacement | Q9UIF8 | AID 504333 | 4.4% of 360,000 active | Potency, µM (highest dose often 114 µM), inactives show at the top dose activity change, negative = inhibition, usual class: inhibitors; note: % is set by controls: 0 for no effect and ±100 for the full control effect; nearly all actives have a fitted effect of over 60% in size
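In this displacement format the biotinylated H3(5-23) peptide acetylated at Lys14 serves as ligand at 50 nM, with BAZ2B at 50 nM in PBS pH 7.4 containing 0.01% Tween-20. Donor and acceptor beads are 10 ug/mL final.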
Sfp inh – inhibitors of Bacillus subtilis Sfp phosphopantetheinyl transferase; Q9F4F7; Biochemical Sfp PPTase activity, qHTS; Potency, µM, for inactives: largest response in the series, negative = inhibition, hits mostly inhibitors; 3.5% of 310,000 active;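 note: the enzyme is Sfp with the accession as filed and its product quenches rhodamine fluorescence; 0% = enzyme reaction without inhibitor and -100% = no enzyme wells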
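Step 1, compound plus 15 nM Sfp-PPTase, 15 min, room temperature. Step 2, add rhodamine-CoA (5 uM) and BHQ-2-YbbR (12.5 uM). Step 3, read 525/598 nm fluorescence at 0 and 30 min.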
HP1b chromo inh – inhibitors of HP1-beta chromodomain binding to methylated histone tails; P83916; AlphaScreen HP1-beta / biotin-H3K9me3 peptide binding; Potency, µM (series often up to 114 µM), without a hit: at the highest dose activity change, negative = inhibition, most hits filed as inhibitors; 0.56% of 390,000 active; AID 540317; note: nearly all actives have a fitted effect of over 70% in size
Target sequence (P83916 whole entry, looked up): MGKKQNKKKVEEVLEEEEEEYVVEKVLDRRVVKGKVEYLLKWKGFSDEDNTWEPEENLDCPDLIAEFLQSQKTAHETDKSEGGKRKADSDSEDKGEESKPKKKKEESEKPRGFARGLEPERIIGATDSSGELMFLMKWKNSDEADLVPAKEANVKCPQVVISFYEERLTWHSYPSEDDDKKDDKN
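Compound inhibition of the preformed complex between 50 nM HP1-beta and 50 nM biotinylated H3K9me3 peptide was read by AlphaScreen. Buffer was PBS pH 7.4 with 0.01% Tween-20. Incubations ran 30 min at room temperature, with 10 ug/mL donor/acceptor beads.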
JMJD2A Tudor inh – JMJD2A Tudor domain (human) inhibition; O75164; AlphaScreen JMJD2A-Tudor / H3K4me3 peptide binding; Potency, µM (doses to about 114 µM), without a hit: at the top dose activity change, negative = inhibition, most hits filed as inhibitors; 4.4% of 390,000 active; AID 504339; note: % is set by controls: 0 for no effect and ±100 for the full control effect; nearly all actives have a fitted effect of over 50% in size
Active calls of the source: *; ! = not confirmed by another sample; [ ] = another dose, or the depositor's remark. An excerpt weighted towards active compounds, which were near 12% of everything screened. Calls come from the whole dose curve; as a rule, active = well fitted curve in the direction sought with a large enough effect; inconclusive = small, poorly fitted or top-dose-only effect, or another doubt; inactive = no such curve, though single readings can be large; an effect the other way counts as inactive or inconclusive. Potency is the fitted concentration of half-maximal effect.

How did Cc1cccc(NC(=O)CN2C(=O)S/C(=C\c3ccc(-c4cccc(C(=O)O)c4C)o3)C2=O)c1 do in these assays?
G9a inh: 12.6µM*; PLK1 PBD block: inconclusive; BAZ2B inh: inconclusive; Sfp inh: -16.7%; HP1b chromo inh: inconclusive; JMJD2A Tudor inh: 79.4µM*

What do the screens show for `N#Cc1ccc(CSc2nnc(Cc3cccs3)n2Cc2ccco2)cc1`?
G9a inh: inconclusive; PLK1 PBD block: -24.8%; BAZ2B inh: 50.1µM*; Sfp inh: 14.1µM*; HP1b chromo inh: -6.5%; JMJD2A Tudor inh: inconclusive

How did NC(=O)CSc1nc2ccccc2c(=O)n1CCc1ccccc1 do in these assays?
G9a inh: 79.4µM*; PLK1 PBD block: -17.5%; BAZ2B inh: 8.3%; Sfp inh: -8.2%; HP1b chromo inh: 23.5%; JMJD2A Tudor inh: -2.1%

How did CCOc1cc(C2C(C#N)=C(N)OC(C)=C2C(C)=O)cc(Br)c1O (stereo not given) do in these assays?
G9a inh: inconclusive; PLK1 PBD block: 23.8µM*; BAZ2B inh: inconclusive; Sfp inh: 6.9%; HP1b chromo inh: -16.9%; JMJD2A Tudor inh: 89.1µM*

How did OC[C@@H]1O[C@H](OC2[C@@H](O)[C@@H](O)[C@@H](O)O[C@@H]2CO)[C@H](O)[C@@H](O)[C@@H]1OC1O[C@H](CO)[C@@H](O)[C@H](O)[C@@H]1O (stereo not given in full) do in these assays?
Sfp inh: -5.7%

Results for CC(=O)N(Cc1cc(=O)[nH]c2ccccc12)c1cccc(C)c1 ?
G9a inh: inconclusive; PLK1 PBD block: -4.2%; BAZ2B inh: -6.3%; Sfp inh: 44.7µM*; HP1b chromo inh: -24.9%; JMJD2A Tudor inh: 31.6µM*

Results for CCc1ccccc1N(C)C(=O)C1CCCN(c2ncnc3c2nc2n3CCCCC2)C1 (stereo not given) ?
G9a inh: -12.6%[59 µM]; BAZ2B inh: -11.8%; HP1b chromo inh: 20.4%; JMJD2A Tudor inh: -16.5%

Results for COc1ccc(C(=O)NCCCN2CCOCC2)cc1OC ?
G9a inh: 1.6%[12.7 µM]; PLK1 PBD block: -4.4%; BAZ2B inh: 5.0%; Sfp inh: 23.4%; HP1b chromo inh: 27.1%; JMJD2A Tudor inh: -6.1%[57.1 µM]

How did S=c1[nH]nc(-c2ccc(Cl)cc2)n1CCCN1CCOCC1 do in these assays?
G9a inh: 39.8µM*; PLK1 PBD block: -11.9%; BAZ2B inh: 6.2%; Sfp inh: 12.7%; HP1b chromo inh: 16.1%; JMJD2A Tudor inh: 10µM*

What do the screens show for `NS(=O)(=O)c1ccc(NC(=O)c2c(F)cccc2Cl)cc1`?
G9a inh: 5.6%; PLK1 PBD block: 0.4%; BAZ2B inh: -3.0%; Sfp inh: 6.2%; HP1b chromo inh: 36.3%; JMJD2A Tudor inh: -3.0%

What do the screens show for `Cc1noc(C)c1C(=O)Nc1ccc(N(C)C)cc1`?
G9a inh: inconclusive; PLK1 PBD block: -4.2%; BAZ2B inh: -13.3%; Sfp inh: 10.6%; HP1b chromo inh: 19.8%; JMJD2A Tudor inh: -28.2%

Results for Cc1ccccc1N1C(=O)c2cc(S(N)(=O)=O)c(Cl)cc2N[C@H]1C ?
G9a inh: inconclusive; Sfp inh: 6.8%

Results for CN(C)CCNC(=O)c1ccc2c(c1)N(Cc1c(F)cccc1Cl)C(=O)c1ccccc1S2 ?
G9a inh: 15.8µM*; HP1b chromo inh: -4.7%; JMJD2A Tudor inh: inconclusive

What do the screens show for `Clc1cccc(/C=N/N2CCN(Cc3ccccc3)CC2)c1`?
G9a inh: 44.7µM*; PLK1 PBD block: 5.3%; BAZ2B inh: 39.8µM*; Sfp inh: 13.1%; HP1b chromo inh: inconclusive; JMJD2A Tudor inh: 50.1µM*

How did CC1(C)CC2(OC2c2ccccc2)C(=O)c2ccccc21 (stereo not given) do in these assays?
PLK1 PBD block: -11.0%

What do the screens show for `c1ccc(C2[C@H]3CN(Cc4cccnc4)[C@H](c4ccccc4)C34CC2(c2cccnc2)C4)cc1` (stereo not given in full)?
G9a inh: -37.2%[59 µM]; PLK1 PBD block: -21.7%; BAZ2B inh: inconclusive; Sfp inh: 56.2µM*!; HP1b chromo inh: -13.7%; JMJD2A Tudor inh: inconclusive

What do the screens show for `O=C(NCC1CC1)c1csc([C@@H]2O[C@H](CO)[C@H](O)[C@H](O)[C@H]2O)n1`?
PLK1 PBD block: -1.0%

Results for Cc1ccccc1NC(=O)CN1C(=O)c2ccccc2C1=O ?
PLK1 PBD block: -4.2%; BAZ2B inh: 3.2%; Sfp inh: -4.4%; HP1b chromo inh: 22.4%; JMJD2A Tudor inh: 0.0%

What do the screens show for `CCC(C)c1ccccc1OCCCN(C)Cc1ccccc1` (stereo not given)?
G9a inh: 11.2µM*; PLK1 PBD block: -4.1%; BAZ2B inh: inconclusive; Sfp inh: -0.7%; HP1b chromo inh: 16.8%; JMJD2A Tudor inh: 7.08µM*

What do the screens show for `CCCCn1c(N)c(N(Cc2ccccc2OC)C(=O)c2c(CC)noc2C)c(=O)[nH]c1=O`?
G9a inh: -9.4%; PLK1 PBD block: -0.6%; BAZ2B inh: -0.8%; Sfp inh: 4.5%; HP1b chromo inh: 17.3%; JMJD2A Tudor inh: -5.5%

How did CCc1ccc2[nH]c(C(=O)Nc3ccc4c(c3)OCO4)cc2c1 do in these assays?
G9a inh: 22.4µM*; PLK1 PBD block: -16.5%; BAZ2B inh: -32.8%; Sfp inh: -2.3%; HP1b chromo inh: -16.6%; JMJD2A Tudor inh: inconclusive

Results for CCSc1nc2ccccc2n1CC(=O)OC ?
G9a inh: 4.7%[12.7 µM]; PLK1 PBD block: 1.8%; BAZ2B inh: -2.8%; Sfp inh: 6.4%; HP1b chromo inh: 31.8%; JMJD2A Tudor inh: -0.9%

How did C#CCOCCOCCOCCNc1nc(N2CCN(C(=O)[C@H](CCCCN)n3cc(CN)nn3)CC2)nc(N2CCN(C(=O)[C@H](CCCCN)n3cc([C@@H](N)[C@H](C)CC)nn3)CC2)n1 do in these assays?
PLK1 PBD block: 3.9%; HP1b chromo inh: 28.9%; JMJD2A Tudor inh: -34.8%

How did COc1cc(NS(=O)(=O)c2ccc(NC(=S)NC(=O)c3ccc(F)c(F)c3)cc2)nc(OC)n1 do in these assays?
PLK1 PBD block: -27.9%; BAZ2B inh: -32.7%; Sfp inh: 4.8%; HP1b chromo inh: 2.3%; JMJD2A Tudor inh: -18.1%

How did COc1ccc(S(=O)(=O)Nc2ccccc2C(=O)N2CCOCC2)cc1Br do in these assays?
G9a inh: 16.4%; PLK1 PBD block: -0.4%; BAZ2B inh: -4.5%; Sfp inh: 18.2%; HP1b chromo inh: 29.5%; JMJD2A Tudor inh: -18.6%

Assay outcomes: PubChem, National Center for Advancing Translational Sciences (NCATS)
